TEAD-YAP block = TEAD-YAP interaction inhibition; HEK-TIYL cells, TEAD-Gal4/YAP UAS-luciferase luminescence; inhibition, % at 9.12 µM; AID 1259422; 640,000 compounds, 1.4% hits; in the data active = inhibition above about 32%;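 note: 0% = median of test compound wells and 100% = reference inhibitor wells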
GPR151 ag = activators of human GPR151 | Q8TDV0 | PathHunter beta-arrestin GPR151 cells, luminescence | activation, % at 11.2 µM | 650,000 compounds, 1% hits; in the data active = activation above about 4.9%;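 note: 0% = median of compound wells and 100% = cells with positive control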
MITF inh = blocks human microphthalmia-associated transcription factor; O75030; 650,000 compounds, 0.91% hits; AlphaScreen MITF homodimerization, bead proximity signal; inhibition, % at 2.6 µM; in the data active = inhibition above about 50%;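 note: 0% = vehicle wells with protein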
FBW7 activator = activators of human E3 ligase FBW7; Q969H0; AlphaScreen FBW7–phospho-cyclin E peptide binding, activator screen; normalized activity (activation), % at 26.1 µM; 650,000 compounds, 0.13% hits; in the data active = normalized activity above about 1.9%;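 note: purified mutant Fbw7 with reduced substrate affinity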
Target sequence (Q969H0 whole entry, looked up): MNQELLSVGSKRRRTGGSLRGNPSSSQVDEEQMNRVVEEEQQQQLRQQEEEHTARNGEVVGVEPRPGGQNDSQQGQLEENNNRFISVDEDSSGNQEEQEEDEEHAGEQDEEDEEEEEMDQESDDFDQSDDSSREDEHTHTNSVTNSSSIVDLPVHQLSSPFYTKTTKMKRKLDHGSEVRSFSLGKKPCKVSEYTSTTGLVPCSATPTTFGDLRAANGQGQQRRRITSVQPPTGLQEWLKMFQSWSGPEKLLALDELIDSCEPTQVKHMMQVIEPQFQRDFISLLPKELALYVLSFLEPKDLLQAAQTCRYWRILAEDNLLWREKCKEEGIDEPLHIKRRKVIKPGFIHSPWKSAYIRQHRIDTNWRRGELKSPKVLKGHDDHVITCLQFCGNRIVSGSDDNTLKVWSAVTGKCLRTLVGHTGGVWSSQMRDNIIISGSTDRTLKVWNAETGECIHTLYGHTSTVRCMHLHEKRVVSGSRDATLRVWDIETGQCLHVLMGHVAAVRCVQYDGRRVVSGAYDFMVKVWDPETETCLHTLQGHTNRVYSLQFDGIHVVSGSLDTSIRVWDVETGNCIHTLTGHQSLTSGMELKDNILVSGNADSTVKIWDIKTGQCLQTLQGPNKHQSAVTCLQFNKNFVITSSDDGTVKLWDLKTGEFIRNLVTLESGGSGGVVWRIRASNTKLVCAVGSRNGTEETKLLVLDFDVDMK
GPR151 confirm = human GPR151 activation, confirmation screen; shares compounds with GPR151 ag; GPR151 PathHunter beta-arrestin cells, luminescence, 90 min; % of EA-reagent control over plate median; activation, % at 11.2 µM; 6,700 tested, under 10 active;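 active = mean percent activation across replicates above the confirmation screen cutoff of 4.91%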
GPR119 counter = counter-screen for GPR151 activators: effect on human GPR119; activation, % at 11.2 µM; shares compounds with GPR151 ag; 6,700 compounds, 0.3% hits; GPR119 PathHunter beta-arrestin cells, luminescence, 90 min; 0 = compound-well median, 100 = enzyme-acceptor control;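 active = mean percent activation in the counterscreen above 29.09%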;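 note: counterscreen on off-target GPR119 to flag nonselective hits from the GPR151 activator screen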
Numbers without * were called inactive; . = no result shown; ! = a repeat was not active. This is a sample that favours compounds with a hit; in the whole collection about 3.5% have one here.

SMILES | TEAD-YAP block | GPR151 ag | MITF inh | FBW7 activator | GPR151 confirm | GPR119 counter
CS(=O)(=O)N1CCN(c2ccccc2NC(=O)c2ccc([N+](=O)[O-])o2)CC1 | 4.5 | -0.8 | 4.6 | -0.2 | . | .
O=C(Cn1cnc2ccccc21)NCCCC(=O)Nc1cccc2cccnc12 | 15.5 | -0.1 | 5.9 | 0.0 | . | .
COc1cccc(CNC(=O)c2ccc(CNc3c(N4CCOCC4)c(=O)c3=O)cc2)c1 | -11.6 | 8.6* | 0.8 | 0.0 | -1.1 | -6.1
COc1ccc(CNC(=O)CN(Cc2ccccc2)S(=O)(=O)c2ccc(C)cc2)cc1 | 10.4 | -0.7 | 14.1 | 0.7 | . | .
O=C(N/N=C/c1ccc(Oc2ccc([N+](=O)[O-])cn2)cc1)c1cccc([N+](=O)[O-])c1 | 8.8 | 5.0* | 2.3 | 0.0 | -0.4 | -0.8
Cc1ccc(-n2nc(C)cc2/N=C/N(C)C)cc1 | 2.6 | 5.4* | 9.2 | -0.1 | 0.0 | -0.4
C/C(=N\Nc1ccc(C(F)(F)F)cn1)c1ccncc1 | -28.1 | 6.4* | -5.0 | -0.2 | 0.0 | -8.2
O=C(CSCc1ccc(Cl)cc1Cl)NNC(=O)Nc1cccc([N+](=O)[O-])c1 | 1.6 | -1.2 | -16.2 | -0.3 | . | .
O=C(Nc1ccc(S(=O)(=O)Nc2nccs2)cc1)c1ccc([N+](=O)[O-])cc1Cl | -1.6 | 5.2* | 7.8 | 0.2 | -0.2 | -2.2
CCOc1ccc(NS(=O)(=O)c2ccc3c(c2)n(C)c(=O)n3C)cc1 | 0.2 | 15.3* | -7.0 | -0.1 | -1.2 | -11.2
Oc1ccc2ccccc2c1/C=N\Nc1ccc(Cl)nn1 | 3.2 | 0.0 | -6.6 | 0.0 | . | .
CCCN1C(=O)c2ccccc2NC1c1ccc(OC)cc1 (stereo not given) | -4.5 | 0.5 | 4.8 | 1.0 | . | .
O=C(Cn1[nH]c(=O)c2ccccc2c1=O)Nc1cccnc1 | 1.0 | 18.6* | -14.0 | -0.1 | 0.7 | -4.4
COc1cccc(C(c2nnnn2C(C)C)N2CCN(c3ccccc3)CC2)c1OC (stereo not given) | -0.4 | 5.4* | 2.9 | -0.1 | 1.5 | 2.4
CN(C(=O)N1CCN(C(=O)N(C)c2ccccc2)CC1)c1ccccc1 | 1.1 | -0.6 | 13.8 | 0.0 | . | .
COc1cc(/C=C/C(=O)Nc2ccc(I)cc2)ccc1OCC#N | -3.2 | -0.3 | 12.3 | 0.0 | . | .
CN(C)c1ccc(-c2cnc3ccc(NCCc4ccccn4)nn23)cc1 | 28.7 | -0.7 | 30.9 | 0.5 | . | .
CC(C)CC1(C)NC(=O)N(Cc2nnc(-c3ccccc3Br)o2)C1=O (stereo not given) | -6.7 | 7.0* | 2.8 | 0.1 | 1.3 | 0.8
CC(=O)Nc1cccc(-c2csc(Nc3ccc(C)cc3)n2)c1 | -71.0 | 10.0* | -6.3 | -0.1 | 0.1 | 11.3
CC(=O)N(C)c1nc(-c2ccccc2)ccc1C(=O)NCC1COc2ccccc2O1 (stereo not given) | -1.0 | 10.9* | 19.8 | 0.0 | 0.3 | -1.9
Nc1ccc2nc(N)sc2c1 | 1.9 | -2.3 | 11.9 | 0.1 | . | .
CNc1c(NC(=O)CC23CC4CC(CC(C4)C2)C3)c(=O)oc2ccccc12 | 7.1 | 1.6 | 4.2 | 0.2 | . | .
CCOc1ccc2[nH]c(=O)c(CN(CCO)C(=O)c3cnccn3)cc2c1 | -3.9 | 0.0 | 14.8 | -0.1 | . | .
COCCn1c(C)cc2c(c1=O)C(c1ccc(C(F)(F)F)cc1)C(C(=O)OC)=C(N)O2 (stereo not given) | -4.1 | -0.5 | -21.8 | -0.1 | . | .
Cc1ccc(C(NC(=O)COc2ccccc2)c2cc(Cl)c3cccnc3c2O)cc1 (stereo not given) | 18.8 | -0.3 | 12.2 | -0.1 | . | .
SMILES | TEAD-YAP block | GPR151 ag | MITF inh | FBW7 activator | GPR151 confirm | GPR119 counter
CCCNS(=O)(=O)c1ccc(OCC(=O)Nc2cccc(C(C)=O)c2)cc1 | 3.6 | 1.2 | -18.7 | 0.0 | . | .
CC1(C)Cc2c(sc(NC(=O)CCCN3C(=O)c4ccccc4C3=O)c2C#N)C(C)(C)N1 | 9.9 | 0.3 | 15.2 | 0.6 | . | .
CCC(=O)N1CCN=C1SCc1cccc(C)c1 | 1.7 | 7.1* | 1.4 | 0.0 | 0.6 | 8.6
COc1cccc(N2CC(C(=O)Oc3ccc4ccccc4c3)CC2=O)c1 (stereo not given) | -7.7 | 7.3* | 3.0 | 0.1 | 0.2 | -0.9
CCOC(=O)c1sc2nc(SCC(=O)c3ccc(Cl)cc3)n(Cc3cccs3)c(=O)c2c1C | 9.7 | 5.1* | -11.6 | 0.0 | 1.2 | 7.8
O=C(N/N=C/c1ccncc1)c1cc(-c2ccc(Br)cc2)n[nH]1 | -10.2 | 5.8* | 7.1 | 0.0 | 0.1 | -2.3
COc1ccc(-c2oc3ncn4nc(-c5cccc6ccccc56)nc4c3c2-c2ccc(OC)cc2)cc1 | 4.3 | 5.3* | -1.2 | 0.2 | -0.5 | 10.8
CN(C)c1ccc(/C=C/c2ccc([N+](=O)[O-])cc2)cc1 | -6.1 | 0.4 | 10.8 | 0.3 | . | .
CC(=O)N(C)c1ccc(NC(=O)c2ccco2)cc1 | -27.3 | 5.3* | 8.1 | 0.0 | -0.7 | -5.9
O=C(c1cccs1)N1CCC(Cn2nc(-c3cccs3)ccc2=O)CC1 | 3.9 | -0.3 | -11.2 | 0.0 | . | .
O=C(Nc1nc(-c2ccc(I)cc2)cs1)C1CC1 | -40.9 | 5.9* | 12.8 | 0.0 | 0.4 | 8.8
COCCNC(=O)Cc1ccc(F)cc1 | -5.5 | 5.4* | 0.1 | -0.2 | -0.2 | -4.7
COc1cccc(NC(=O)c2ccc(-c3ccsc3)nc2N2CCOCC2)c1 | -10.4 | 9.3* | 3.3 | -0.2 | 1.2 | 3.8
O=C1C(=O)N(CCN2CCOCC2)C(c2ccco2)/C1=C(/O)c1ccc(F)cc1 (stereo not given) | 10.1 | 6.7* | 9.1 | -0.1 | -1.1 | 6.5
Cc1ccc(NC(=O)Cn2nc(C(=O)N3CCOCC3)cc2-c2cccs2)cc1F | -1.3 | -1.5 | 15.0 | 0.6 | . | .
CCN1C/C(=C\c2cccn2C)C(=O)/C(=C/c2cccn2C)C1 | 0.7 | 0.5 | 11.3 | -0.1 | . | .
O=C(Nc1cc(Oc2cncc(Cl)c2)cc([N+](=O)[O-])c1)c1cc2nc(-c3cccs3)cc(C(F)(F)F)n2n1 | -3.1 | 2.5 | 15.2 | 0.1 | . | .
COc1ccc(S(=O)(=O)Nc2cccc(N(C)S(C)(=O)=O)c2)cc1OC | 0.9 | 7.8* | -2.7 | 0.0 | 0.0 | 0.9
CC(C)N1C(=O)C2(c3ccccc31)N1CC3(C)CN2CC(C)(C1)C3=O (stereo not given) | 3.9 | 0.1 | -4.0 | -0.1 | . | .
C[C@H]1CC[C@@]2(OC1)O[C@H]1C[C@H]3[C@@H]4CC[C@@H]5C[C@@H](O)CC[C@]5(C)[C@H]4CC[C@]3(C)[C@H]1[C@@H]2C | 8.7 | 5.6*! | 8.7 | 0.3 | 0.6 | -7.9
Cc1nn(C)cc1CN1CCC(CO)(CCOc2ccccc2)CC1 | 5.2 | 10.7* | 3.8 | 0.1 | 0.8 | 7.7
CCSc1ncc(Cl)c(C(=O)Nc2cccc(C)c2)n1 | 8.4 | 2.2 | -2.0 | -0.1 | . | .
CN(C(=O)COc1ccc(C(C)(C)C)cc1)C1(C)CCS(=O)(=O)C1 (stereo not given) | 7.8 | 5.5* | -11.6 | -0.1 | -0.8 | -1.5
CC(C)(C)P(=NC(=S)Nc1ccccc1)(N1CCOCC1)N1CCOCC1 | 1.6 | -1.6 | 0.4 | -0.1 | . | .

Screening results as filed in PubChem.
